Giardia kill = Giardia lamblia killing. AID 540267. Giardia lamblia trophozoite viability. 340,000 compounds, 0.15% hits. activity change, % at 7.66 µM, hits read low; in the data active = activity change below about -80%; inconclusive = between about -30% and that limit;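 note: parasites exposed to compound for two days anaerobically before the ATP read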
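Killing of trophozoites was scored by loss of ATP luminescence after a 48 hrs anaerobic exposure to compounds at 37 deg C, using 100 cells per well.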
DT40 TDP1 CPT = growth inhibition of DT40 Tdp1-/-;hTDP1 cells with camptothecin (screen for TDP1 inhibitors) | 420,000 compounds, 12% hits | AID 686979 | Potency, µM (titrated, usually from 46.2 µM), inactives show top-dose activity change, negative = growth inhibition, hits mostly inhibitors | chicken DT40 Tdp1-/-;hTDP1 cells + 20 nM CPT, ATP luminescence, 48 h; note: potency is the fitted concentration of half-maximal effect; nearly all actives have a fitted effect of over 55% in size
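Cell growth measured by CellTiter-Glo luminescence after a minimum 48 h, 37 C compound exposure with 20 nM CPT in Tdp1-knockout DT40 cells stably expressing hTDP1, seeded 400/well; qHTS titration format.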
DT40 TDP1 no CPT = qHTS for Inhibitors of human tyrosyl-DNA phosphodiesterase 1 (TDP1): qHTS in cells in absence of CPT; 420,000 compounds, 15% hits; DT40 Tdp1-/- hTDP1 cells, no CPT, ATP luminescence, 48 h; AID 686978, 2013; Potency, µM (series often up to 46.2 µM), for inactives: top-dose activity change, negative = growth inhibition, usual class: inhibitors; note: potency is the fitted concentration of half-maximal effect; nearly all actives have a fitted effect of over 55% in size
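A cellular qHTS used chicken DT40 cells lacking endogenous Tdp1 but carrying stably transfected human TDP1. Compounds were applied without camptothecin, and cell growth kinetics were judged by ATP-dependent luminescence after ≥48 hr.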
TDP1 block = blocks human tyrosyl-DNA phosphodiesterase 1; recombinant TDP1, AlphaScreen DNA substrate cleavage; Potency, µM (doses to about 130 µM), for inactives: top-dose activity change, negative = inhibition, actives largely listed as inhibitors; 350,000 compounds, 0.28% hits; note: potency is the fitted concentration of half-maximal effect; nearly all actives have a fitted effect of over 40% in size
Target sequence (Q9NUW8 whole entry, looked up): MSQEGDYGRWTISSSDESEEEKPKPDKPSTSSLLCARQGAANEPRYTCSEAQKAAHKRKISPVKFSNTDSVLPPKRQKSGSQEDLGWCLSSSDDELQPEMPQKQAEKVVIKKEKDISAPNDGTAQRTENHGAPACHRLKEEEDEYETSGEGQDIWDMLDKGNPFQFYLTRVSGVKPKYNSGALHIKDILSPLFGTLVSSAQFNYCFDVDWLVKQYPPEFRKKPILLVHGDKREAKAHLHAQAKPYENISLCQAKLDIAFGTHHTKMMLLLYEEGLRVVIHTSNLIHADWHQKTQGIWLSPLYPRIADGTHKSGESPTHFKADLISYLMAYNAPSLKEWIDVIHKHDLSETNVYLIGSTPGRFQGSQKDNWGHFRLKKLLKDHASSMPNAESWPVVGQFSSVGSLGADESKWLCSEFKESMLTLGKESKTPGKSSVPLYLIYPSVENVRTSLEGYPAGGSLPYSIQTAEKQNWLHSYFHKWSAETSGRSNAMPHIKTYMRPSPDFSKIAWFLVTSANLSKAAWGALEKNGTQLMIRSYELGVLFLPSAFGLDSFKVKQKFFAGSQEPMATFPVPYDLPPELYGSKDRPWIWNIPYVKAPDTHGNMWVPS
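Compounds were preincubated with Tdp1 (1 nM final) for 15 min at room temperature before substrate (15 nM final) started a 5 min reaction; beads (10 ug/ml final) were then added for 10 min before AlphaScreen detection.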
ELG1 DNA repair = inhibitors of ELG1-dependent DNA repair in HEK293T cells; HEK293T ELG1-luciferase reporter, luminescence, 16 h; DNA damage induced by 5-fluorouridine; Potency, µM (top dose mostly 46.1 µM), for inactives: at the highest dose activity change, negative = inhibition, actives largely listed as inhibitors; 330,000 compounds, 2.3% hits; AID 504467; note: potency is the fitted concentration of half-maximal effect; nearly all actives have a fitted effect of over 55% in size
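Reporter activity after DNA damage by 5-fluorouridine is monitored. Compound-treated cells incubate 16 hr at 37 °C, then ONE-Glo is added for 30 min before luminescence reading.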
IL-1B inflam inh = inhibitors of inflammasome signaling (IL-1 beta secretion); THP-1 LPS/ATP IL-1B secretion, AlphaLISA, 16 h; stronger effect = lower value; activity change, % at 57.5 µM; 360,000 compounds, 4.7% hits; AID 743279; in the data active = activity change below about -50%; inconclusive = mostly about -30% to -49%
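Secreted IL-1B measured by AlphaLISA bead assay after 16 h compound exposure of THP-1 cells; compounds (final up to 57.5 uM) added 1 h before LPS (250 ng/mL) and ATP (1.25 mM) stimulation; lower signal means less secretion.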
Active calls of the source: *; [ ] = another dose, or the depositor's remark. Most compounds without a hit are left out; they make up all but 19% or so of the library. Unless noted, calls come from the whole dose curve; as a rule, active = well fitted curve in the direction sought with a large enough effect; inconclusive = small, poorly fitted or top-dose-only effect, or another doubt; inactive = no such curve, though single readings can be large; an effect the other way counts as inactive or inconclusive. % is set by controls: 0 for no effect and ±100 for the full control effect.

Screening O=Nc1c(-c2c(O)[nH]c3cc(Br)ccc23)[nH]c2ccccc12 returned Giardia kill -4, DT40 TDP1 CPT inconclusive, DT40 TDP1 no CPT 15µM*, TDP1 block 24%[56.1 µM], ELG1 DNA repair inconclusive and IL-1B inflam inh -106*.
`COc1ccccc1CNC(=O)Cn1cccc1C(=O)c1ccccc1C` gave Giardia kill -10, DT40 TDP1 CPT -22%, DT40 TDP1 no CPT -6%, TDP1 block 5%, ELG1 DNA repair inconclusive and IL-1B inflam inh -8.
CCCCC(CC)CNCC(CC)CCCC (centres undefined) was read as TDP1 block 7%.
CC(O)(c1ccccc1)c1ccc2ccccc2n1 (centres undefined) was read as Giardia kill -8, DT40 TDP1 CPT -2%, DT40 TDP1 no CPT -7% and IL-1B inflam inh 0.
For O=C(Cn1cccn1)c1ccccc1 the results were Giardia kill -7, DT40 TDP1 CPT 2%, DT40 TDP1 no CPT 8%, TDP1 block -6%, ELG1 DNA repair 5% and IL-1B inflam inh 7.
O=C1CCN(Cc2ccccc2)CCN1[C@H](CO)Cc1ccccc1 was read as Giardia kill -4, DT40 TDP1 CPT -3%, DT40 TDP1 no CPT -12%, ELG1 DNA repair -12% and IL-1B inflam inh 12.
`O=C(CS(=O)(=O)c1ccccc1)Nc1nc(-c2ccccc2)cs1` gave Giardia kill 22, DT40 TDP1 CPT inconclusive, DT40 TDP1 no CPT inconclusive, TDP1 block 6%, ELG1 DNA repair 5% and IL-1B inflam inh -5.
For O=C(C(Cl)Cl)N1c2ccccc2OCC1c1ccccc1 (centres undefined) the results were Giardia kill -3, DT40 TDP1 CPT 18µM*, DT40 TDP1 no CPT 15µM*, TDP1 block -1%, ELG1 DNA repair -1% and IL-1B inflam inh -9.
For NC(c1ccccc1)c1csc(NC(=O)Nc2ccc(OC(F)(F)F)cc2)n1 (centres undefined) the results were DT40 TDP1 CPT 23µM*, DT40 TDP1 no CPT -107% and IL-1B inflam inh -24.
Screening COc1cccc(C(=O)Nc2ncc3c(n2)CC(C)(C)CC3=O)c1 returned Giardia kill 12, DT40 TDP1 CPT inconclusive, DT40 TDP1 no CPT 16µM*, TDP1 block 3%, ELG1 DNA repair 7% and IL-1B inflam inh -4.
`Cc1ccccc1C(=O)N1CCN(c2ccc(NC(=S)NC(=O)c3cccs3)cc2)CC1` gave Giardia kill 37, DT40 TDP1 CPT 23µM*, DT40 TDP1 no CPT 23µM*, TDP1 block -2%, ELG1 DNA repair 21µM* and IL-1B inflam inh inconclusive.
`COc1cc(C(=O)NC(C)c2cc(C)ccc2C)ccc1OCC(=O)N1CCOCC1` (centres undefined) gave Giardia kill -3, DT40 TDP1 CPT -22%, DT40 TDP1 no CPT -28%, TDP1 block 0%, ELG1 DNA repair 4% and IL-1B inflam inh 0.
CC1(CCC(=O)N2CCCC(N3CCN(c4ccc(F)cc4)CC3)C2)CC1 (centres undefined) was read as Giardia kill -18, DT40 TDP1 CPT inconclusive, DT40 TDP1 no CPT inconclusive, TDP1 block 5%, ELG1 DNA repair -5% and IL-1B inflam inh -7.
For Nc1cccn2c(-c3ccc(Cl)cc3)cnc12 the results were Giardia kill 16, DT40 TDP1 CPT inconclusive, DT40 TDP1 no CPT 18µM*, TDP1 block 8%, ELG1 DNA repair inconclusive and IL-1B inflam inh -11.
Screening C=CCn1c(SCC(=O)Nc2cccnc2Cl)nnc1-c1ccccc1F returned Giardia kill -25, DT40 TDP1 CPT -19%, DT40 TDP1 no CPT inconclusive, TDP1 block 1%, ELG1 DNA repair inconclusive and IL-1B inflam inh -8.
